# Source: ChEMBL document CHEMBL3988442, “University of Dundee, Small-Polar-MMV Screening Library” (2021)
# For part of these data: Results with a measured potency or affinity are listed apart.
# How the values were obtained:
# Design in all cases: scale not given: direction of the effect not stated beside the values
# [1] = target: Protein translocase subunit SecA (Escherichia coli (strain K12)) (UniProt P10408); assay: Assay to Identify E. coli SecA ATPase Inhibitors; format: functional; details: 30 µM
# [2] = target: T1, Ubiquitin-activating enzyme e1, putative (Leishmania donovani (strain BPK282A1)) (UniProt E9BSI1); assay: Leishmania donovani Ubiquitin Activating Enzyme (LdE1); format: functional; details: 30 µM
# T1 sequence (whole entry): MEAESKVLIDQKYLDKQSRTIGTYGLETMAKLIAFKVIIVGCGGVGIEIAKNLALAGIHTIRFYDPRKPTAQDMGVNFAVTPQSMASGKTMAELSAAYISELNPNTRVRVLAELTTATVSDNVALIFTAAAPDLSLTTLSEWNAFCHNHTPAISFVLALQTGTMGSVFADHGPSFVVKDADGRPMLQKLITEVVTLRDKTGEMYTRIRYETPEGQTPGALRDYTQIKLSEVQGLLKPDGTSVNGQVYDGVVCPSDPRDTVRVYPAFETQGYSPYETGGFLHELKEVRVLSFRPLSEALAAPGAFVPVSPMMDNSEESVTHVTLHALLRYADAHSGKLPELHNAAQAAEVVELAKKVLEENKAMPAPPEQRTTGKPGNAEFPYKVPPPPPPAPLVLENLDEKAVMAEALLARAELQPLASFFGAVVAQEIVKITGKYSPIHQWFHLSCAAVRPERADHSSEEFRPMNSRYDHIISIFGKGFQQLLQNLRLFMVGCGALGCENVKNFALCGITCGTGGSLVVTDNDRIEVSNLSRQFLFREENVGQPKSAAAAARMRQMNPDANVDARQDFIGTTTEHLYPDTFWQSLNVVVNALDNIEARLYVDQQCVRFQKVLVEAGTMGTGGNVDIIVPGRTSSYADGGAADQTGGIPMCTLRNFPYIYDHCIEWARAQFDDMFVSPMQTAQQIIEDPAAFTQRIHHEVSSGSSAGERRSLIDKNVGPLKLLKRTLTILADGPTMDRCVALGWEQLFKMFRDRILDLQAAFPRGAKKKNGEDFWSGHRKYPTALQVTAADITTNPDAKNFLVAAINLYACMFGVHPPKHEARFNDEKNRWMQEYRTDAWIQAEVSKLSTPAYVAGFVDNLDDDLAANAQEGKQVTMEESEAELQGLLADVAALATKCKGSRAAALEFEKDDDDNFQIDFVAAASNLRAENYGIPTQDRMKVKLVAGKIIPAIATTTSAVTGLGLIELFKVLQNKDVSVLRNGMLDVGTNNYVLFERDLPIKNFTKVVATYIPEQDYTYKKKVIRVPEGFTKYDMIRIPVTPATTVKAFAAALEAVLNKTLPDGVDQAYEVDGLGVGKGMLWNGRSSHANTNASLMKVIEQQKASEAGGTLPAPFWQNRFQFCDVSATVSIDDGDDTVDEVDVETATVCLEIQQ
# [3] = target: AMP-activated protein kinase, AMPK (Homo sapiens) (UniProt P54646+O43741+P54619+Q9UGJ0+Q9Y478+Q13131+Q9UGI9); assay: AMP-dependent Kinase enzyme assay. An in vitro enzyme assay that detects ADP turnover that is directly proportional to AMPK activity. This uses naive AMPK that is activated during the assay with MK-8722; format: functional; details: 30 µM
# [4] = target: Sialic acid-binding Ig-like lectin 9 (Homo sapiens) (UniProt Q9Y336); assay: Hs-Siglec9 ALPHAscreen SOP 20170721; details: 10 µM
# Trypanosoma cruzi = assay: Trypanosoma cruzi phosphomannomutase and mannose-1-phosphate guanylyltransferase assay; format: functional; details: 10 µM
# [5] = target: T2, Arginase-2, mitochondrial (Homo sapiens) (UniProt P78540); assay: in vitro enzyme assay to detect the production of urea directly proportional to the activity of Arginase II; format: functional; details: 33.3 µM; also: in the data most compounds retested in dose-response had high values
# T2 sequence (whole entry): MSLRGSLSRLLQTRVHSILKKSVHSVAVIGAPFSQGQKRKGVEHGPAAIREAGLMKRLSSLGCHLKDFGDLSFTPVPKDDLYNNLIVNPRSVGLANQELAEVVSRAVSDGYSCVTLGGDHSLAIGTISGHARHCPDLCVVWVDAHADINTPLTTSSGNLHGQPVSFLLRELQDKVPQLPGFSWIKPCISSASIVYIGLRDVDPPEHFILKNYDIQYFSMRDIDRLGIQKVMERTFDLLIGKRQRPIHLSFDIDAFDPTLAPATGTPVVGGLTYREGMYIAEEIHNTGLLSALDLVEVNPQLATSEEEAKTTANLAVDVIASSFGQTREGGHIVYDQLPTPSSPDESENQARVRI
# [6] = target: T3, Proteasome subunit beta (Trypanosoma cruzi) (UniProt O96673); assay: Trypanosoma cruzi proteasome chymotrypsin-like activity (TcProtChymo) assay.; also: in the data most compounds retested in dose-response had high values; format: functional; details: 9.37 µM
# T3 sequence (whole entry): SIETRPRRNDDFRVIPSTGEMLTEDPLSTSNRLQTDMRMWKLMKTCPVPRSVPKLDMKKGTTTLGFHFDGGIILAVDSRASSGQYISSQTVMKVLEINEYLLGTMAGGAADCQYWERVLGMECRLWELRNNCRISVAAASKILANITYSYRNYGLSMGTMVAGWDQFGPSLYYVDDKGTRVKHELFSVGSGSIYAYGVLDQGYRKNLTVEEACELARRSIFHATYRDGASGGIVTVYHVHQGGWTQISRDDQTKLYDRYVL
# Homo sapiens = organism: Homo sapiens; assay: To identify inhibition of the IFN signalling (Jak-Stat) pathway via expression of an eGFP reporter gene under the control of an IFN-stimulated response element (ISRE) containing MxA promoter.; format: functional; details: 30 µM
# [7] = target: T4, Tyrosyl-tRNA synthetase, putative (Trypanosoma cruzi (strain CL Brener)) (UniProt Q4DSP6); assay: Trypanosoma cruzi tyrosyl tRNA synthetase (TcYRS) _High Tyrosine SOP; format: functional; details: 30 µM; also: in the data most compounds retested in dose-response had high values
# T4 sequence (whole entry): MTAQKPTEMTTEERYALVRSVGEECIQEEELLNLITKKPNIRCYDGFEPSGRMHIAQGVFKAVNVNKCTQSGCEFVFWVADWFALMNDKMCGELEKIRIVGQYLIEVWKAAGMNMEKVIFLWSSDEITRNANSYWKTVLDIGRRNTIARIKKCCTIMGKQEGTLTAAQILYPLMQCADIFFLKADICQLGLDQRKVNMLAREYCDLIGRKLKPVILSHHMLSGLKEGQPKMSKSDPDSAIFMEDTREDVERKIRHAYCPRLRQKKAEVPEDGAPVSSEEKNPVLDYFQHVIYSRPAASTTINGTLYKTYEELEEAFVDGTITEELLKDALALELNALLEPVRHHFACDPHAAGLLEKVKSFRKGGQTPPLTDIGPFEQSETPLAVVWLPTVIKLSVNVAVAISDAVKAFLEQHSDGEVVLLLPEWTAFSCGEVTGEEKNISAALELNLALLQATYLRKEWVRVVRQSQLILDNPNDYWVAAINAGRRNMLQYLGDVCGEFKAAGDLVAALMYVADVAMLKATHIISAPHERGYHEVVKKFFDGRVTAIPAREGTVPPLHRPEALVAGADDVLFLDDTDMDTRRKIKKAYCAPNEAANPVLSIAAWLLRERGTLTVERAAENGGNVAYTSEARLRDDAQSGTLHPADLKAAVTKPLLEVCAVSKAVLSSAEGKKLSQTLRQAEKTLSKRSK
# [8] = target: T4, Tyrosyl-tRNA synthetase, putative (Trypanosoma cruzi (strain CL Brener)); assay: Trypanosoma cruzi tyrosyl tRNA synthetase (TcYRS) SOP; format: functional; details: 30 µM
# [9] = target: Chromo domain-containing protein 1 (Saccharomyces cerevisiae (strain ATCC 204508 / S288c) (Baker's yeast)) (UniProt P32657); assay: ScCHD-1 Enzyme Inhibition Assay; format: functional; details: 30 µM; also: in the data most compounds retested in dose-response had high values
# Sequence of Chromo domain-containing protein 1 (Saccharomyces cerevisiae (strain ATCC 204508 / S288c) (Baker's yeast)) (P32657 whole entry, the tested form may be a part): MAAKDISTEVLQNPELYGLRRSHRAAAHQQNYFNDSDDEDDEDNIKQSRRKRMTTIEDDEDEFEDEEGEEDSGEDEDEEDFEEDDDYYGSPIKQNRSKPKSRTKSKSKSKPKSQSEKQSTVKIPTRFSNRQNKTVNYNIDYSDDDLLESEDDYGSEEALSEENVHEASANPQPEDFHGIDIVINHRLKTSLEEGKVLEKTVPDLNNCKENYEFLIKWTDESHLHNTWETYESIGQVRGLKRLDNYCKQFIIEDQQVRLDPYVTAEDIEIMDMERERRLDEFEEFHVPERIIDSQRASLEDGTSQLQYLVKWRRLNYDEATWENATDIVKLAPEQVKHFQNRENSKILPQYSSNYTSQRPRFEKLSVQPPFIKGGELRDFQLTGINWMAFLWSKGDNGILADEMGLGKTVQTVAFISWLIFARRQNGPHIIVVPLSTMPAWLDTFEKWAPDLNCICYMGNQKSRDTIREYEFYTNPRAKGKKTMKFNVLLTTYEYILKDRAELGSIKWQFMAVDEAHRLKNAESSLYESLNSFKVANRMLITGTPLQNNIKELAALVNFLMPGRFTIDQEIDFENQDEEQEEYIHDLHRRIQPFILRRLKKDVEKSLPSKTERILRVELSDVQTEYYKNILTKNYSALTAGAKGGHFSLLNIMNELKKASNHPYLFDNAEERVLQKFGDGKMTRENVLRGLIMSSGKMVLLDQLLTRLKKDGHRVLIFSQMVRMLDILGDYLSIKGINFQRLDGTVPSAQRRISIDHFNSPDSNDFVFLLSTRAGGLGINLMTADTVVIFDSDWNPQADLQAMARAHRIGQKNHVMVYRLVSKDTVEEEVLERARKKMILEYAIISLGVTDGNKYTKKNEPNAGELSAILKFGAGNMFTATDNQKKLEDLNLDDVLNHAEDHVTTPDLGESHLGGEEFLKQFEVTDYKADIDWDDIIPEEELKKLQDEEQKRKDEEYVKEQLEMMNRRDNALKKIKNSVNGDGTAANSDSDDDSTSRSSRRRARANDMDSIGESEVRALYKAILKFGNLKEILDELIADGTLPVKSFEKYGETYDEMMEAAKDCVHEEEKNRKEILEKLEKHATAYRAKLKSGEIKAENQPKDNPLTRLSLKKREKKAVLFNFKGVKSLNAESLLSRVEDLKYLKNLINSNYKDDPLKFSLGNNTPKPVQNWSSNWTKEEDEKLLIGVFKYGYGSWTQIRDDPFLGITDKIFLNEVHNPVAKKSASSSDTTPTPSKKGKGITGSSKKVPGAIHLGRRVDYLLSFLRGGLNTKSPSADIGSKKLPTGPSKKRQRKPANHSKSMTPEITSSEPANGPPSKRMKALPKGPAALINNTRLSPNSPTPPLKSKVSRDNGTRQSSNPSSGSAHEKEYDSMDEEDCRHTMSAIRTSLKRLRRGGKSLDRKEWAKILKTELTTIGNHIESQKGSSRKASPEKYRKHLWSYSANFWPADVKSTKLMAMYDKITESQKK
# Sequence of Sialic acid-binding Ig-like lectin 9 (Homo sapiens) (Q9Y336 whole entry): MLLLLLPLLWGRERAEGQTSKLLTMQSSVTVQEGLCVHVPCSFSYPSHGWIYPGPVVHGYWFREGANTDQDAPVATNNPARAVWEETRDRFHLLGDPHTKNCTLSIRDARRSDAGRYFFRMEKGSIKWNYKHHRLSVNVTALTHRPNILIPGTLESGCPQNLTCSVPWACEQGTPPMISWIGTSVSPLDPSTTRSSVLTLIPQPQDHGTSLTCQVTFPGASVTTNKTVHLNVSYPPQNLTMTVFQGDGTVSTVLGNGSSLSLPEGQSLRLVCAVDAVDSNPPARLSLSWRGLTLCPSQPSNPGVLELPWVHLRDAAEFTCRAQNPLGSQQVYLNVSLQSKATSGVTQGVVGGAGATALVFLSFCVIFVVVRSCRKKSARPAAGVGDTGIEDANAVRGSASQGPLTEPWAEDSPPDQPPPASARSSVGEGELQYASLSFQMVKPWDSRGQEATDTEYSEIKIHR
# Sequence of Protein translocase subunit SecA (Escherichia coli (strain K12)) (P10408 whole entry): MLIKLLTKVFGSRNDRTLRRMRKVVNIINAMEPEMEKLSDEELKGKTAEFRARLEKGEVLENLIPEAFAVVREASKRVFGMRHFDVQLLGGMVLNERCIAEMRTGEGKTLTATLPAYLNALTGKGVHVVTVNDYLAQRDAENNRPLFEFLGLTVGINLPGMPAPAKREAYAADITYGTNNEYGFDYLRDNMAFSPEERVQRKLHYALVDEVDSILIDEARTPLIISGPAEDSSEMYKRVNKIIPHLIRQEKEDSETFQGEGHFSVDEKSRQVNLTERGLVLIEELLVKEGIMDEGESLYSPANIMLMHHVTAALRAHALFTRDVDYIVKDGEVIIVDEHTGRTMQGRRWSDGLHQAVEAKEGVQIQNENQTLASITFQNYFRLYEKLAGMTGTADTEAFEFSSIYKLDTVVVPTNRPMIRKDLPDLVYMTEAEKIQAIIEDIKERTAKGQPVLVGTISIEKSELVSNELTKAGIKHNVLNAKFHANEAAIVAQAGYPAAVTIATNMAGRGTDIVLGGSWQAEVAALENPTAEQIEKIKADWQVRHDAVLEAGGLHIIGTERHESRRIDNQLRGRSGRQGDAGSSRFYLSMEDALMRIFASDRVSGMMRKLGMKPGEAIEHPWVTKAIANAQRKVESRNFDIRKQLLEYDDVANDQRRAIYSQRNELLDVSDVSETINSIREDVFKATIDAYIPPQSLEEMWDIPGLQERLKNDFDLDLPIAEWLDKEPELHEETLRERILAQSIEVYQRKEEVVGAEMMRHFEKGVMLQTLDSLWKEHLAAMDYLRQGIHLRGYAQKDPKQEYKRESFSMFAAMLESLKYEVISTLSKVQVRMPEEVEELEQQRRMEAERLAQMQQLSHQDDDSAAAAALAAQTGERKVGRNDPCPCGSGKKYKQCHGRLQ
SMILES,Percent Effect [1],Percent Effect [2],Percent Effect [3],Percent Effect [4],Percent Effect (Trypanosoma cruzi),Percent Effect [5],Percent Effect [6],Percent Effect (Homo sapiens),Percent Effect [7],Percent Effect [8],Percent Effect [9]
COC(=O)CN(C)C1CCc2ccccc21 (stereo not given),-0.581%,15.8%,1.01%,8.14%,1.5%,5.36%,18.4%,-4.6%,7.35%,9.76%,-8.13%
CSCC(=O)N1C[C@H]2CC[C@@H]1CN(Cc1ccccc1)C2,-2.57%,8.22%,14.1%,-0.0854%,0%,0.455%,10.8%,15.3%,11.8%,12.5%,-6.22%
CN1CCC(Cc2cc(Nc3ncccn3)ncn2)CC1,-1.87%,6.76%,11.2%,0.0242%,-1.98%,-1.16%,2.34%,6.81%,4.3%,9.09%,-10.4%
Cc1ccc(NC2CCN(C(=O)Cn3nc(C)cc3C)CC2)nn1,-1.08%,15.8%,-0.776%,6.59%,-0.376%,-0.766%,17.9%,6.37%,3.43%,12.2%,-1.72%
CN(C)CCO[C@@H]1CC[C@H]2[C@H]1OCCN2C(=O)COc1ccccc1,-2.92%,0%,-3.78%,3.69%,-0.88%,-27.1%,17.7%,8.7%,-1.08%,0%,1.68%
COc1ccc(C)cc1CN1CCCC1Cn1nc(C)nc1C (stereo not given),-5.51%,-3.8%,-7.49%,4.01%,2.97%,-0.645%,16.6%,46.5%,8.33%,12.7%,-26.7%
CCc1ncc2c(n1)CN(Cc1nc(-c3ccsc3)no1)CC2,-3.47%,-18.4%,-15.2%,-3.23%,-1.77%,-0.719%,7.02%,-16.8%,9.36%,-1.24%,8.2%
CC(C)CNC(=O)c1c(-n2cnnn2)sc2c1CCC2,-4.85%,13.2%,3.3%,0.76%,0.0974%,0%,10.4%,-15.7%,2.13%,15.6%,-4.29%
Cc1nc(C2CCCN2CC(=O)NCCc2ccsc2)no1 (stereo not given),-2.17%,16.2%,-10.4%,13.2%,5.11%,3.51%,10.4%,-5.59%,6.93%,18.3%,-8.06%
CN(Cc1ccc(Cl)c(Cl)c1)C(=O)CNC(N)=O,-3.49%,10.5%,9.37%,-5.68%,3.6%,-13%,17.4%,2.07%,4.25%,15.6%,-1.83%
CC(c1nc(C2CC2)no1)N1CCN(Cc2cccc(C#N)c2)CC1 (stereo not given),-5.05%,15.4%,,-15.7%,5.35%,-4.1%,10.5%,3.36%,3.35%,20.5%,-0.399%
